Several values for one entry are separate records, joined by “and”; a condition that tells them apart may be missing. Identical values can stand only once. Records with an inconclusive call do not appear. The source holds several records for some structures; these can differ, active in one and inactive in another. Activity calls are given as the source filed them. Calls follow the shape of the full dose curve.
How the values were obtained:
[1] = molecular target: Acetylcholinesterase (Homo sapiens) (UniProt P22303); assay: Acetylcholinesterase (AChE) small molecule antagonists: colormetric cell-based qHTS assay (AID 1347395); also: nearly all actives have a fitted effect of over 30% in size
Summary of the method: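 SH-SY5Y cells attached overnight, exposed to compound 30 min at 37 C, then given DTNB/acetylthiocholine; after 90 min at 37 C, colorimetric thiocholine read gives cellular AChE activity.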

[2] = molecular target: Acetylcholinesterase (Homo sapiens) (UniProt P22303); assay: Acetylcholinesterase (AChE) small molecule antagonists: enzyme-based qHTS assay (AID 1347397); settings: Potency: AChE enzyme activity inhibition; outcome: AChE enzyme activity inhibition; also: nearly all actives have a fitted effect of over 55% in size; also: potency is read from the fitted curve at half-maximal effect
Summary of the method: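 In this quantitative HTS, compounds from the Tox21 10K collection were preincubated 30 min at ambient temperature with recombinant human AChE dispensed at 50 mU/mL. Hydrolysis of acetylthiocholine was then followed for 10 min by DTNB colour development.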

[3] = molecular target: Acetylcholinesterase (Homo sapiens) (UniProt P22303); assay: Acetylcholinesterase (AChE) small molecule antagonists: fluorescence cell-based qHTS assay (AID 1347398); settings: Potency: AChE activity; outcome: AChE activity; also: nearly all actives have a fitted effect of over 50% in size; also: potency is read from the fitted curve at half-maximal effect
Summary of the method: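 Cells (SH-SY5Y) attached overnight, were dosed with compound or DMSO vehicle for 30 min at 37 C, and then incubated 40 min at room temperature with acetylthiocholine and Thiolite Green; green fluorescence indexed AChE activity.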

[4] = molecular target: Acetylcholinesterase (Homo sapiens) (UniProt P22303); assay: Acetylcholinesterase (AChE) small molecule antagonists: enzyme-based qHTS assay with human liver microsomes (AID 1347399); settings: Potency: qHTS inhibition; outcome: qHTS inhibition; also: nearly all actives have a fitted effect of over 60% in size; also: potency is read from the fitted curve at half-maximal effect
Summary of the method: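 Recombinant human AChE (50 mU/mL in the enzyme mix) and human liver microsomes (0.25 mg/mL final) were preincubated with compound and NADPH (0.25 mg/mL final) for 30 min at 37 C. Acetylthiocholine/DTNB was then added; thiocholine was read colorimetrically after 10 min at room temperature.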
% is scaled to controls: 0 for no effect and ±100 for the full control effect.

Sequence of Acetylcholinesterase (Homo sapiens) (P22303 whole entry, looked up): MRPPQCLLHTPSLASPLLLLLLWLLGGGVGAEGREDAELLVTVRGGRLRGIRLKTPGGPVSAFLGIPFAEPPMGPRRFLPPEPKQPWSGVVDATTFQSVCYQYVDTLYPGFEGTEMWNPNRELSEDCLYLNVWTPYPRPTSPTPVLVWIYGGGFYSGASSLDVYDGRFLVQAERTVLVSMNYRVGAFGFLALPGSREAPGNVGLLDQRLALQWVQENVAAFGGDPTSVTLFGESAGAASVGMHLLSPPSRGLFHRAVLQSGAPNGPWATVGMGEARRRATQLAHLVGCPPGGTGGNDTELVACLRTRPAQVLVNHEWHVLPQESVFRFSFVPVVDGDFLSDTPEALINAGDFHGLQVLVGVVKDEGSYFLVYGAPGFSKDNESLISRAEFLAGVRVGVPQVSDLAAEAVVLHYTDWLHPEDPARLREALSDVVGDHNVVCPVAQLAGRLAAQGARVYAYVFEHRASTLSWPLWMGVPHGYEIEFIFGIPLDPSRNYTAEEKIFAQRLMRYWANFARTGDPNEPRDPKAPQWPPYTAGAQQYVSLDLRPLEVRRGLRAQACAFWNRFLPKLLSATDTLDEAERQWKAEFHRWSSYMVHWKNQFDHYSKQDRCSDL

Cc1ccc(O)c(C(C)(C)C)c1
inactive: Potency [1] | Potency [2] | Potency [3] | Potency [4]

C=CC(O)CCCCC (stereo not given)
inactive: Potency [1] | Potency [2] | Potency [3] | Potency [4]

CCCCCCCCCCCCOC(=O)c1cc(O)c(O)c(O)c1
active: Potency [2] 35.4 µM and 39.9 µM
inactive: Potency [1] | Potency [3] | Potency [4]

O=C(O)c1ccco1
inactive: Potency [1] | Potency [2] | Potency [3] | Potency [4]

CCCC(C)=O
inactive: Potency [1] | Potency [2] | Potency [3] | Potency [4]

CCCCC(CC)COCC1CO1 (stereo not given)
inactive: Potency [1] | Potency [2] | Potency [3] | Potency [4]

NC(=O)NC(N)=O
inactive: Potency [1] | Potency [2] | Potency [3] | Potency [4]

Cc1cccc(C(=O)O)c1[N+](=O)[O-]
inactive: Potency [1] | Potency [2] | Potency [3] | Potency [4]

O=C=Nc1ccc(Cc2ccc(N=C=O)cc2)cc1
inactive: Potency [1] | Potency [2] | Potency [3] | Potency [4]

ClC1=C(Cl)C1(Cl)Cl
inactive: Potency [1] | Potency [2] | Potency [3] | Potency [4]

NC(N)=NCCC[C@H](N)C(=O)O
inactive: activity, negative = inhibition [1] 5.24% [at 10.5 µM] | activity change, negative = inhibition [2] -0.554% [at 10.5 µM] | activity change, negative = inhibition [3] 6.4% [at 10.5 µM] | activity change, negative = inhibition [4] -0.0087% [at 10.5 µM]

CCOC(=O)Cn1c(=O)sc2cccc(Cl)c21
inactive: Potency [1] | Potency [2] | Potency [3] | Potency [4]

C[C@H]1COc2c(C3(N)CC3)c(F)cc3c(=O)c(C(=O)O)cn1c23
inactive: Potency [1] | Potency [2] | Potency [3] | Potency [4]

COCC(C)OC(C)=O (stereo not given)
inactive: Potency [1] | Potency [2] | Potency [3] | Potency [4]

C#CCN(C)Cc1ccccc1
inactive: Potency [1] | Potency [2] | Potency [3] | Potency [4]

O=C(c1ccccc1)c1cc(Cl)ccc1O
inactive: Potency [1] | Potency [2] | Potency [3] | Potency [4]

c1ccc2c(c1)[nH]c1ccccc12
inactive: Potency [1] | Potency [2] | Potency [3] | Potency [4]

CCCc1c2oc(C(=O)O)cc(=O)c2cc2c(=O)cc(C(=O)O)n(CC)c12
inactive: Potency [1] | Potency [2] | Potency [3] | Potency [4]

BrC(Br)C(Br)Br
inactive: Potency [1] | Potency [2] | Potency [3] | Potency [4]

Cc1cc(C(C)(C)C)c(O)c(C(C)(C)C)c1
inactive: Potency [1] | Potency [2] | Potency [3] | Potency [4]

C/C=C\C/C=C/CCCCCCCCOC(C)=O
inactive: Potency [1] | Potency [2] | Potency [3] | Potency [4]

O=C(O)c1cc(N=Nc2ccc(S(=O)(=O)Nc3ccccn3)cc2)ccc1O
inactive: Potency [1] | Potency [2] | Potency [3] | Potency [4]

CC(=O)C1(C)CC2=C(CCCC2(C)C)CC1C (stereo not given)
inactive: Potency [1] | Potency [2] | Potency [3] | Potency [4]

CC(C)(C)C1CCCCC1O (stereo not given)
inactive: Potency [1] | Potency [2] | Potency [3] | Potency [4]

Cc1cc(O)c2c(c1)C(=O)c1cc(O)cc(O)c1C2=O
inactive: Potency [1] | Potency [2] | Potency [4]
15.5 µM (active) and inactive: Potency [3]

Cc1onc(-c2ccccc2)c1C(=O)Cl
inactive: Potency [1] | Potency [2] | Potency [3] | Potency [4]

COC(C)CCO (stereo not given)
inactive: Potency [1] | Potency [2] | Potency [3] | Potency [4]

CC(C)CC(C)CC(O)CC(C)C (stereo not given)
inactive: Potency [1] | Potency [2] | Potency [3] | Potency [4]

c1ccc2[nH]c(-c3cscn3)nc2c1
inactive: Potency [1] | Potency [2] | Potency [3] | Potency [4]

CC(=O)Nc1ccc(/C=N/NC(N)=S)cc1
inactive: Potency [1] | Potency [2] | Potency [3] | Potency [4]

CC(C)(N)CO
inactive: Potency [1] | Potency [2] | Potency [3] | Potency [4]

C[Si](C)(C)N[Si](C)(C)C
inactive: Potency [1]
19.8 µM (active) and inactive: Potency [4]
1.98 µM (active) and inactive: Potency [3]
3.96 µM (active) and inactive: Potency [2]

CCCCCCCCCCCCOCCOCCOCCOCCOCCOCCOCCOCCOCCO
inactive: Potency [1] | Potency [2] | Potency [3] | Potency [4]

CCCc1nn(C)c2c(=O)[nH]c(-c3cc(S(=O)(=O)N4CCN(C)CC4)ccc3OCC)nc12
inactive: Potency [1] | Potency [2] | Potency [3] | Potency [4]

C=CC(=O)OCC(C)OCC(C)OCC(C)OC(=O)C=C (stereo not given)
inactive: Potency [1] | Potency [2] | Potency [3] | Potency [4]

CCCCN=C(N)N=C(N)N
inactive: Potency [1] | Potency [2] | Potency [3] | Potency [4]

O=C(O)C(=O)Cc1ccccc1
inactive: Potency [1] | Potency [2] | Potency [3] | Potency [4]

CN1C(=O)CC(c2ccccc2)C1=O (stereo not given)
inactive: Potency [1] | Potency [2] | Potency [3] | Potency [4]

CN(C)CCCNCCC#N
inactive: Potency [1] | Potency [2] | Potency [3] | Potency [4]

CCCCCCCN
inactive: Potency [1] | Potency [2] | Potency [3] | Potency [4]

c1ccc2cc3c(ccc4ccccc43)cc2c1
inactive: Potency [1] | Potency [2] | Potency [3] | Potency [4]

O=C1NCC2(CCN(CCc3ccccc3)CC2)O1
inactive: Potency [1] | Potency [2] | Potency [3] | Potency [4]

CCCc1c(OCCCOc2ccc(OCC(=O)O)cc2)ccc(C(C)=O)c1O
inactive: Potency [1] | Potency [2] | Potency [3] | Potency [4]

Cc1cccc(C)c1OCC(=O)N[C@@H](Cc1ccccc1)[C@@H](O)C[C@H](Cc1ccccc1)NC(=O)[C@H](C(C)C)N1CCCNC1=O
inactive: Potency [1] | Potency [2] | Potency [3] | Potency [4]

Cn1nnc2c(C(N)=O)ncn2c1=O
inactive: Potency [1] | Potency [2] | Potency [3] | Potency [4]

COC(=O)c1ccc(C=O)cc1
inactive: Potency [1] | Potency [2] | Potency [3] | Potency [4]

Cc1ccc([N+](=O)[O-])cc1S(=O)(=O)O
inactive: Potency [1] | Potency [2] | Potency [3] | Potency [4]

Cc1ccc(O)c(C(=O)c2ccccc2)c1
inactive: Potency [1] | Potency [2] | Potency [3] | Potency [4]

Nc1cccc2c1CN(C1CCC(=O)NC1=O)C2=O (stereo not given)
inactive: Potency [1] | Potency [2] | Potency [3] | Potency [4]

C=CCOC(=O)/C=C\C(=O)OCC=C
inactive: Potency [1] | Potency [2] | Potency [3] | Potency [4]

CC(=O)Oc1ccc([N+](=O)[O-])cc1CCl
inactive: Potency [1] | Potency [2] | Potency [3] | Potency [4]

CC(C)c1cccc(C(C)C)c1N1C(=O)c2ccc(O)cc2C1=O
inactive: Potency [1] | Potency [2] | Potency [3] | Potency [4]

CCOCCOCC
inactive: Potency [1] | Potency [2] | Potency [3] | Potency [4]

CCCCCCCCCCN
inactive: Potency [1] | Potency [2] | Potency [3] | Potency [4]

c1ccc(CNc2ncnc3c2ncn3C2CCCCO2)cc1 (stereo not given)
inactive: Potency [1] | Potency [2] | Potency [3] | Potency [4]

CCCCCC(=O)OCCc1ccccc1
inactive: Potency [1] | Potency [2] | Potency [3] | Potency [4]

OCCOCCOCCOCCO
inactive: Potency [1] | Potency [2] | Potency [3] | Potency [4]

CCOC(=O)C(C)(C)Oc1ccc(Cl)cc1
inactive: Potency [1] | Potency [2] | Potency [3] | Potency [4]

Nc1ccc(C(=O)Nc2ccccc2N)cc1
inactive: Potency [1] | Potency [2] | Potency [3] | Potency [4]

CC(C)C(=O)OC(=O)C(C)C
inactive: Potency [1] | Potency [2] | Potency [3] | Potency [4]

Source: PubChem BioAssay (Tox21)
